Laboratory results from PubChem BioAssay AID488890 (Southern Research Specialized Biocontainment Screening …, 2010).
Screen size: about 320,000 compounds; about 1,300 (0.41%) were called active. Not shown: some 3% with an inconclusive outcome. How the calls were made is not given here. Only a sample is shown. Entries with a potency or affinity are not part of this list.

Experiment: growth inhibition of non-replicating M. tuberculosis (AID 488890);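 further: plate controls were DMSO cells for no effect and high antibiotic wells for full effect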
Settings: Mycobacterium tuberculosis non-replicating, at 25 µM, stronger effect = higher value

Structure (SMILES) | inhibition [%]
O=C(NCc1cccs1)C1CCCCC1 | 54
O=C(CC1CCCCC1)NCc1ccc(Cl)cc1 | 11
O=C(CC1CCCCC1)NCc1ccccc1Cl | 33
O=C(CCCCC(=O)NCc1cccs1)NCc1cccs1 | 1.23
O=C(NCCCNC(=O)c1cccs1)c1cccs1 | -16.1
O=C(NCc1cccs1)C1CC1 | -9.67
O=C(NCCCCNC(=O)c1cccs1)c1cccs1 | -0.35
O=C(NCc1cccs1)C12CC3CC(CC(C3)C1)C2 | 26.9
COc1ccc(C(CNC(=O)c2ccccc2SC)N(C)C)cc1 (stereo unspecified) | -4.14
CCCCN(C(=O)CSc1nnc(-c2ccccc2)n1C)c1c(N)n(Cc2ccccc2)c(=O)[nH]c1=O | 8.96
Cc1nc2sc(C)c(C)c2c(=O)[nH]1 | 3.35
COc1cc(CN2CCNCC2)cc(OC)c1OC | -14.6
COC(=O)c1ccc(NC(=O)COc2ccc(S(=O)(=O)NC(C)(C)C)cc2)cc1 | -11.9
CC(NC(=O)CN1C(=O)NC2(CCc3ccccc32)C1=O)c1ccccc1 (stereo unspecified) | 15.4
CNNC(=S)Nc1ccc(Cl)cc1 | -0.3
Cc1nnc(NC(=O)CSc2n[nH]c(-c3ccccc3C)n2)s1 | 5.17
CC(=O)Nc1cccc(NC(=O)c2ccc(Br)cc2)c1 | -8.54
CC(=O)/C(=N/Nc1ccccc1C)N1CCOCC1 | 9.51
O=C(CCC1CCCCC1)NCc1ccncc1 | 29
O=C(CCC1CCCCC1)NCc1ccccn1 | 79.4
O=C(CC1CCCCC1)NCc1ccc(F)cc1 | 55.7
O=C(CC1CCCCC1)NCc1ccccn1 | 69.6
O=C(CCC1CCCC1)Nc1ccc([N+](=O)[O-])cn1 | 67.7
O=C(O)CCC(=O)Nc1ccc(Br)cn1 | -12.1

Structure (SMILES) | inhibition [%]
O=C(CN1C(=O)NC2(CCCc3ccccc32)C1=O)N1CCCCC1 (stereo unspecified) | 6.72
Nc1ccc(Br)cc1C(=O)c1ccccc1 | 53.2
CCN(CC(=O)Nc1c(F)cccc1F)C(=O)CCCc1c[nH]c2ccccc12 | -0.99
COc1cc(C(=O)OCC2CC(c3ccccc3)=NO2)cc(OC)c1OC (stereo unspecified) | 3.53
CCOC(=O)c1cc(-c2ccccc2)n(CC2CC(c3ccc(OC)cc3)=NO2)n1 (stereo unspecified) | 0.81
CC(=O)c1cc(NC(=O)c2ccccc2)c(=O)oc1C | 54.9
Cc1oc(=O)c(NC(=O)c2ccccc2)cc1C(N)=O | -8.22
N/C(=N\OC(=O)c1ccc2ccccc2c1)c1ccccn1 | 15.8
COc1cccc(NC(=O)C(C)N2C(=O)c3ccccc3S2(=O)=O)c1 (stereo unspecified) | -2.17
COc1ccc(-c2c([C@H]3[C@H]4C=CC[C@@H](C)[C@@H]4C(=O)N3Cc3ccccc3)ccc3ccccc23)cc1OC | 60.8
COc1ccc(/C=N/Nc2cc(C)nc(N3CCOCC3)n2)cc1 | -21.2
Cc1ccc(/C=N/Nc2cc(C)nc(N3CCOCC3)n2)cc1 | 5.46
Cc1cc(N/N=C/c2ccc(F)cc2)nc(NCc2ccccc2)n1 | 60.8
COc1ccc(/C=N/Nc2cc(C)nc(N)n2)cc1 | 27.6
O=C(O)CC(NC(=O)c1cccc(F)c1)c1ccc(OC2CCCC2)cc1 (stereo unspecified) | -8.15
CCCCC(=O)Nc1ccc(C(=O)c2ccccc2)cc1 | -5.55
CCn1cc(CNC(=S)Nc2cccc(Cl)c2C)cn1 | 72.5
C/C=C\C(=O)Nc1cccc(C2=NOC3(C2)C[C@@H](C(N)=O)N(C(=O)C2(C)CC2)C3)c1 (stereo partly specified) | 2.93
CC(=O)Nc1ccc(NC(=O)CN(C)S(=O)(=O)c2ccc3nc(C)sc3c2)cc1 | 6.18
CCC(=O)Nc1nc2c(OC)ccc(C)c2s1 | -15
COc1ccc(OC)c2sc(NC(=O)CCSc3ccccc3)nc12 | 14.7
COc1ccc(CNC(=O)C(=O)NCC2OCCN2S(=O)(=O)c2ccc3c(c2)OCCO3)cc1 (stereo unspecified) | -1.2
CCOc1ccc(NC(=O)CCNS(=O)(=O)c2ccc3c(c2)CC(C)N3C(C)=O)cc1 (stereo unspecified) | -1.02
CCOC(=O)C1CCN(Cc2ccc(OCc3ccccc3)c(OC)c2)CC1 | 6.11

Structure (SMILES) | inhibition [%]
CCN1C(=O)N/C(=C/c2ccc(Sc3ccc(C)cc3)o2)C1=O | 39.1
Cc1ccc(N2NC(=O)/C(=C/c3ccc(-c4ccc(Cl)c(C(=O)O)c4)o3)C2=O)cc1 | 26.2
CC1=CN2C(=N)/C(=C/c3ccc(Sc4ccc(C)cc4)o3)C(=O)N=C2S1 | -10.5
O=C1NN(c2ccccc2)C(=O)/C1=C/c1ccc(-c2ccc(C(=O)O)cc2)o1 | 37.2
CCN(CC)C(=O)COc1ccc(-c2ccccc2)cc1 | 37.2
CC(NC(=O)COc1ccc(Br)cc1)C1CCCO1 (stereo unspecified) | 0.437
COc1ccc(CCC(=O)NC(C)C2CCCO2)cc1 (stereo unspecified) | -3.51
CC(C)C(C)NC(=O)COc1ccc(-c2ccccc2)cc1 (stereo unspecified) | -4.32
CCC(CC)n1[nH]c(=O)c2c(C)cc(C)nc21 | -4.61
CCCc1nc(SCC(=O)NC2CC2)c2c(C)c(C)sc2n1 | 6
CC[C@@]12C(=O)N(c3cccc(Br)c3)C(=O)N1[C@H](c1cccc(C)c1)[C@@H]1C(=O)N(Cc3ccccc3)C(=O)[C@@H]12 | 23.5
O=C(c1ncc[nH]1)c1cccs1 | -0.79
CCOC(=O)C1CCCN(Cc2ccccc2Cl)C1 (stereo unspecified) | 21.6
CC(NCc1ccc(Cl)cc1)C(O)c1ccccc1 (stereo unspecified) | 12.6
CC(NCc1cccc(OCc2ccccc2)c1)C(O)c1ccccc1 (stereo unspecified) | 63.5
Cn1c(Cc2ccccc2)nnc1SCc1ccc(C(=O)O)cc1 | -12
CCOC(=O)c1c(C)n(OC)c2ccc3c(no[n+]3[O-])c12 | -0.23
COn1c2c(c3c4no[n+]([O-])c4ccc31)CCCC2 | -5.21
CCCCC(=O)Nc1c2c(nn1-c1cccc(C)c1C)CS(=O)(=O)C2 | -2.3
COc1cc(C(=O)NCc2ccccn2)ccc1OCc1c(C)noc1C | -3.19
C=CCN1C(=O)C2(NC(=O)c3ccccc3N2)c2ccccc21 (stereo unspecified) | -5.15
O=C1N(CCCCN2C(=O)C3(OCCO3)c3ccccc32)c2ccccc2C12OCCO2 | 5.68
C=CCN1C(=O)C2(OCCCO2)c2ccccc21 | 11.8
O=C1N(CCCN2C(=O)C3(OCCO3)c3ccccc32)c2ccccc2C12OCCO2 | 0.91

Structure (SMILES) | inhibition [%]
COc1ccccc1C(=O)N1CCN(C2CCN(Cc3ccccc3)CC2)CC1 | -21.9
COc1ccc(OC(C)C(=O)NC(C)c2ccccc2)cc1 (stereo unspecified) | -7.62
O=C1CCCC(O)=C1C=Nc1ccc(O)cc1 | 17.3
O=C1CCCC(O)=C1C=Nc1cccc(C(F)(F)F)c1 | -1.35
CC(C)CN(C(=O)COC(=O)c1ccccn1)c1c(N)n(Cc2ccccc2)c(=O)[nH]c1=O | -2.29
C=CCOc1ccc(C2CC(C)=NN2c2ccccc2)cc1 (stereo unspecified) | 35.9
CCOC(=O)C1=NN(c2ccccc2)C(c2ccccc2)CC1=O (stereo unspecified) | 12.4
Cc1ccc(C)c(S(=O)(=O)N2CCN(C(=O)CCC(=O)NCc3ccc(Cl)cc3)CC2)c1 | 6.7
NC(=O)c1ccc(NC(=O)COC(=O)C2CC(=O)N(Cc3ccccc3)C2)cc1 (stereo unspecified) | -1.36
Cc1nn2c(NCCCN(C)C)c3c(nc2c1-c1ccccc1)CCCC3 | 73.4
Cc1nn2c(NCCCN(C)C)c3c(nc2c1-c1ccccc1)CCC3 | -10.7
CCO/C=C1/C(=O)N(C(C)=O)c2ccccc21 | -5.81
Cc1ccc(-c2nnc(-c3ccccc3Br)o2)cc1 | 78.7
COc1ccccc1-c1nnc(-c2ccc(N3CCOCC3)cc2)o1 | 18.5
c1ccc(-c2nnc(-c3ccccc3)o2)cc1 | 66.5
Cc1cccc(-c2nnc(-c3ccccc3)o2)c1 | 79.9
Fc1ccc(-c2nnc(-c3ccc(Cl)cc3)o2)cc1 | 72.1
COc1ccc(-c2nnc(-c3ccc(F)cc3)o2)cc1 | 76.7
COc1ccc(-c2nnc(-c3cccs3)o2)cc1OC | 60.7
CN(C)c1ccc(-c2nnc(-c3cccs3)o2)cc1 | 48.7
Cc1cc(=O)oc2ccc(OC(C)C(=O)O)cc12 (stereo unspecified) | -4.21
Cn1cc(C(=O)C(=O)N2CCCC2)c2ccccc21 | -3.83
CC(=O)Nc1ccc(Nc2nc(C)c([N+](=O)[O-])c(N(C)c3ccccc3)n2)cc1 | 71.5
Cc1nc(N/N=C/c2ccccc2)nc(N(C)c2ccccc2)c1[N+](=O)[O-] | -0.99

Structure (SMILES) | inhibition [%]
CC(=O)c1cccc(OCc2cc(C(=O)NCc3nc(C)c(C)s3)no2)c1 | -3.04
COc1ccc(NC(=O)COc2ccc(C(=O)NCc3cccnc3)cc2OC)cc1 | 10.8
O=C(O)c1c2c(nc3ccccc13)-c1ccccc1CC2 | -7.78
O=C(OCC(=O)N1CCN(c2ccccc2)CC1)c1ccccn1 | -2.7
O=C(OCC(=O)N1CCN(c2ccccc2)CC1)c1ccc(Cl)nc1 | 60.4
O=C(OCC(=O)N1CCCC1)c1cnc(Cl)c(Cl)c1 | 7.3
O=C(OCC(=O)N1CCCCC1)c1ccc2ccccc2n1 | 50
Clc1ccc(N2CCN(c3ccnc(Cl)n3)CC2)cc1 | 53
COCCCNC(=O)c1c(N)n(-c2ccc3c(c2)OCO3)c2nc3ccccc3nc12 | -12.5
O=C(NC1CCCCC1)c1cc(-c2ccc(Cl)cc2)on1 | -0.38
O=C(Nc1ccccc1)c1cccc2c(Br)cccc12 | -8.76
CCc1ccc(/C(C)=N/NC(=O)c2ccccn2)cc1 | 27
Cc1ccc(N=CC2=C(O)CC(c3ccccc3Cl)CC2=O)cc1 (stereo unspecified) | 2.23
O=C(Nc1ccc(Br)cc1F)c1sccc1-n1cccc1 | 0.35
COc1ccccc1C(=O)Nc1c2c(nn1-c1ccc([N+](=O)[O-])cc1)CS(=O)(=O)C2 | -26.7
CC(=O)Oc1ccc([C@@H]2COc3c(ccc4c3C=CC(C)(C)O4)C2)c(OC(C)=O)c1 | -2.73
COc1cc(/C=C2/C(=N)N3OC(C)=CC3=NC2=O)ccc1OCCOc1ccc(C)cc1 | -6.61
CC(=O)Nc1ccc(OCCOc2ccc(/C=C3/C(=N)N4C=CSC4=NC3=O)cc2)cc1 | 2.76
COc1cc(/C=C2\C(=N)N3N=CSC3=NC2=O)cc(Br)c1OC(=O)c1ccco1 | -3.1
CC1=CC2=NC(=O)/C(=C/c3cccs3)C(=N)N2O1 | -5.09
